# CtBP-E1A inh: CtBP/E1A binding inhibition; AID 651724; AlphaScreen GST-E1A/His-CtBP binding, 1536-well; stronger effect = lower value; hit rate 0.49% among 340,000; activity change, % (no concentration beside the values)
#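 Homogeneous bead-based format: GST-tagged E1A captured on glutathione donor beads, His-tagged CtBP on nickel acceptor beads; compounds precede bead addition by 2 h at 37 °C.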
# PI4K2A inh: blocks human PI4K2A kinase activity. purified PI4K2A, ADP-Glo luminescence, 1 h; stronger effect = lower value. activity change, negative = inhibition, % at 76.9 µM. hit rate 0.13% among 420,000. AID 1346378; in the data active = activity change below about -50%; inconclusive = mostly about -30% to -49%;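 note: -100% = wells without enzyme as full effect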
#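 PI4K2A activity was measured by ADP-Glo luminescence: enzyme (4 ug/mL stock) and phosphatidylinositol (1.2 mM stock) in Tris pH 7.5/MgCl2/EGTA/Triton X-100 buffer were reacted with ATP (300 microM stock) for one hour at ambient temperature.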
# Six1-Eya2 inh: inhibitors of human Six1/Eya2 interaction | hit rate 0.56% among 360,000 | AID 651725 | AlphaScreen GST-Six1/His-Eya2 binding, biochemical; stronger effect = lower value | activity change, % (test concentration not listed)
#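 Compounds are tested against tagged Six1 and Eya2 proteins bridged by glutathione donor and nickel acceptor beads; after a one-hour incubation at 37 °C without light, AlphaScreen emission is recorded.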
# PI5P4K alpha inh: PI5P4K alpha (human) kinase inhibition | P48426 | PI5P4Kalpha enzyme, ADP-Glo luminescence, 60 min; stronger effect = lower value | max response, % | hit rate 1.2% among 330,000 | AID 652105; active = max response of -50% or lower; inconclusive = between -30% and -50%; inactive = -30% or higher; note: value at the top dose of about 77 µM
# Target sequence (P48426 whole entry, looked up): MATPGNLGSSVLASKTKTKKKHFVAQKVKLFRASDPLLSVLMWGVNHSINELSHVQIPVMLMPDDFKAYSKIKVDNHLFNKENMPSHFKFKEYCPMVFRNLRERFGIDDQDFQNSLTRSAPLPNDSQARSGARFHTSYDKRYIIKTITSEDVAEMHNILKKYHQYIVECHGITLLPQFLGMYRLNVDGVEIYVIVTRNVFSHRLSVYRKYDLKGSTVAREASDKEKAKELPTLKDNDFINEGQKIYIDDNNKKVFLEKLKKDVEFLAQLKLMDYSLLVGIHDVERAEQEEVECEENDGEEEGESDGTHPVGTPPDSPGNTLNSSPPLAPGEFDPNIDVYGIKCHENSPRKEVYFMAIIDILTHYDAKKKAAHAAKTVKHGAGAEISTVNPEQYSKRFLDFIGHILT
#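 Luminescence from ADP-Glo served as readout of PI5P4Kalpha activity in a qHTS format. Reaction: enzyme, substrate, compound, ATP at 5 microM final, 60 min at RT.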
# pAkt inh: blocks phosphorylation of Akt. Neuro2A IGF-stimulated pAkt S473 HTRF, 20 min; stronger effect = lower value. activity change, % for hits at 50 µM. AID 651550. hit rate 0.32% among 360,000; in the data active = activity change below about -80%; inconclusive = mostly about -51% to -80%
#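 Single-point screen (50 µM final compound) in Neuro2A cells stimulated 20 min with 6 nM IGF at 37 deg C. After lysis, Ser473-phosphorylated Akt read by HTRF (ex 330 nm, em 615/665 nm) as the 665/615 ratio.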
# * marks the source's active call; other numbers are inactive results; i = inactive; u = inconclusive; x = no result given. The list is not random: actives were taken first. Their share in the collection is about 1.8%. Cut-off read from the data, not from the text of the source, unless noted: active = activity change below about -65%; inconclusive = mostly about -30% to -63%; inactive = weaker than that. Unless noted, % is set by controls: 0 for no effect and ±100 for the full control effect.
SMILES,CtBP-E1A inh,PI4K2A inh,Six1-Eya2 inh,PI5P4K alpha inh,pAkt inh
Cc1ccccc1N1C(=O)NC(=O)/C(=C\c2cnn(-c3ccccc3)c2)C1=O,4.3,-23.8,-10.9,-71.8*,i
CCC1CO/C(=C(\C(Cl)=C(Cl)Cl)[N+](=O)[O-])N1Cc1ccc(Cl)nc1 (stereo unspecified),1.2,4.2,3.0,0.5,i
CCCCC(=O)N/N=C/c1c(O)n(CC)c(=S)[nH]c1=O,-0.3,-4.4,-78.3*,5.4,i
COCCn1c(O)c(/C=N/NC(=O)CSC(=S)N2CCCC2)c(=O)[nH]c1=S,-76.0*,-3.9,u,u,i
C[C@]12CCC(=O)C=C1C=C[C@@H]1[C@@H]2CC[C@@]2(C)[C@H]1CC[C@@]2(O)CCC(=O)O,-12.2,-6.9,4.4,-0.1,x
C=Cn1ccnc1P(=S)(c1ccn(C)c1)c1nccn1C=C,-7.7,-0.7,2.4,0.8,i
O=C1NC(=O)N(c2ccc(Cl)cc2)C(=O)/C1=C\c1ccc(Sc2nc3ccccc3[nH]2)o1,-27.4,u,u,-87.5*,i
O=C(N/N=C\C1C(=O)NC(=S)N(c2ccccc2)C1=O)c1ccc(O)cc1 (stereo unspecified),u,-2.8,u,-56.7*,i
Cn1c(O)c(C=Nc2ccccc2-c2ccccc2)c(=O)n(C)c1=O,6.0,6.5,11.3,2.8,i
CCOc1cc(/C=C2\C(=O)NC(=O)N(CCc3ccc(F)cc3)C2=O)ccc1O,-1.8,u,3.8,-58.0*,i
CN(C)c1ccccc1,3.5,0.9,7.4,0.7,i
CCC(C)N1C(=O)/C(=C\c2cnc(N(C)C)nc2)C(=O)NC1=S (stereo unspecified),15.8,-14.6,2.8,-57.4*,i
Oc1c(Cl)cc(Cl)cc1CN1CCN(Cc2ccccc2)CC1,-6.4,1.0,-73.1*,x,i
OCC(Br)CBr (stereo unspecified),4.0,5.2,-2.1,-7.4,i
COc1ccc(-n2c(-c3ccco3)nc3ccccc3c2=O)cc1,-6.8,6.4,-8.3,-3.2,i
O/N=C/c1c[nH]c2ccccc12,6.1,-2.3,7.9,-3.2,i
COc1ccc(OC)c(N=Cc2c(O)[nH]c(=O)[nH]c2=O)c1,x,-4.1,-10.3,-55.8*,i
Cc1ccc(/C=C2\C(=O)NC(=O)N(CCc3ccc(F)cc3)C2=O)s1,11.3,-14.7,1.0,u,i
COc1ccc(CC2C(=O)N(c3ccccc3)C(=O)N(c3ccccc3)C2=O)c(OC)c1,15.3,1.5,2.2,x,i
CC(C)C12CN3CC(C(C)C)(CN(C1)C3c1cccnc1)C2=O (stereo unspecified),3.1,5.0,-0.9,-9.1,-108.2%*
Cc1ccc(N2C(=O)NC(=O)/C(=C\C=C\c3ccco3)C2=O)cc1,7.7,-22.4,-5.2,-28.8,i
CC(C)CN(CC(C)C)c1ccc(C=C2C(=O)NC(=S)NC2=O)cc1[N+](=O)[O-],0.0,-12.1,-26.6,-100.7*,i
COc1ccc(OC)c(N2C(=O)NC(=O)/C(=C/c3ccc([N+](=O)[O-])s3)C2=O)c1,0.0,-16.0,0.0,u,i
COC(=O)c1ccccc1N=Cc1c(O)[nH]c(=O)[nH]c1=O,x,-1.4,-2.2,2.8,i
O=C(Cc1ccccc1)N1CCN(Cc2ccccc2Cl)CC1,x,0.1,1.1,-3.3,i
SMILES,CtBP-E1A inh,PI4K2A inh,Six1-Eya2 inh,PI5P4K alpha inh,pAkt inh
CCCCC(=O)N/N=C/c1c(O)n(CCc2ccc(OC)c(OC)c2)c(=O)[nH]c1=O,-7.5,-4.7,4.9,-4.5,i
O=C(N/N=C/c1c(O)n(C2CC2)c(=S)[nH]c1=O)c1ccccc1O,-84.7*,10.4,-83.0*,-58.5*,i
CN(C)c1ccc(/C=C/C=C2/C(=O)NC(=O)N(c3ccccc3)C2=O)cc1,-2.3,-26.8,6.1,-77.6*,i
Cc1ccc(/C=C2\C(=O)NC(=O)N(CCc3ccc(F)cc3)C2=O)o1,x,u,3.5,-53.0*,i
COc1ccc(-c2nc3ccccc3c(=O)n2-c2ccc(OC)cc2)cc1,0.4,-3.9,-6.7,-0.2,i
O=C(O)c1cccc2nc3ccccc3nc12,3.0,1.5,-0.2,-3.0,i
